Data on eight molecules can be found in PubChem BioAssay (NCI).

Structures are written as SMILES. This is part of a sample that, as a whole, favours compounds with a hit. Of some 83,000 tested, about 20% had one in any assay.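 Each cell line was grown in a 96-well plate and treated with one concentration of compound for 48 hours. Values below 10 were considered active.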 A number with no mark means an inactive call. Activity calls are given as the source filed them.

Among the test systems are SR leukemia; RPMI-8226 leukemia; OVCAR-8 ovarian; OVCAR-5 ovarian; OVCAR-4 ovarian; SK-OV-3 ovarian; IGROV1 ovarian; OVCAR-3 ovarian; HS 578T breast; NCI/ADR-RES ovarian; T-47D breast; BT-549 breast; SW-620 colon; MCF7 breast; HCT-116 colon; HCC-2998 colon; KM12 colon; MDA-MB-435 melanoma.
Holding throughout (assay): NCI-60 one-dose screen, 48 h (100 = growth as untreated, 0 = no growth, -100 = all killed)
What all share (conditions): 10 µM unless noted

On to `CNc1cc2nc3cc(NC)c(C)cc3cc2cc1C`, for which the growth in the assay with SR leukemia is -27.6% (active); in the assay with RPMI-8226 leukemia, 3.16% (active); in the assay on OVCAR-8 ovarian, 2.25% (active); in the assay on OVCAR-5 ovarian, 24.5%; in the assay on OVCAR-4 ovarian it was 10.8%; in the assay with SK-OV-3 ovarian, 12.7%. Further, the growth in the assay with IGROV1 ovarian was 21.1%; in the assay with OVCAR-3 ovarian it was 3.6% (active); in the assay on HS 578T breast, 13.1%; in the assay with NCI/ADR-RES ovarian, 40.7%; in the assay with T-47D breast, 7.86% (active); in the assay on BT-549 breast, 20.6%. Further, the growth in the assay with SW-620 colon is 8.75% (active); in the assay with MCF7 breast, 3.03% (active); with HCT-116 colon it was 5.54% (active); in the assay with HCC-2998 colon, 18.7%; in the assay with KM12 colon, -40.7% (active).
Take `COc1ccc2nc3cc(Cl)ccc3c(N3CCN(c4nccc(Nc5ccc(Cl)cc5)n4)CC3)c2c1`: the growth in the assay with SR leukemia is 30.4%; with RPMI-8226 leukemia, 43.9%; with OVCAR-8 ovarian, 80.7%; in the assay with OVCAR-5 ovarian it was 90.6%; with OVCAR-4 ovarian, 60.7%; in the assay on SK-OV-3 ovarian it was 88.4%. For the same molecule, the growth in the assay with IGROV1 ovarian is 83.1%; in the assay on OVCAR-3 ovarian, 49.5%; in the assay on HS 578T breast it was 84.3%; in the assay on NCI/ADR-RES ovarian it was 80.7%; in the assay with T-47D breast it was 32.2%; with MDA-MB-435 melanoma, 78.7%. In addition, the growth with SW-620 colon was 73.7%; with MCF7 breast it was 41.6%; with HCT-116 colon, 12%; in the assay on HCC-2998 colon, 92.3%; in the assay on KM12 colon, 62.3%.
Turning to `COc1cc2c(=O)n(CC3CCCCC3)c3c4cc[nH]c4ncc3c2cc1OC`, the growth is 6.22% (active) in the assay with SR leukemia; 34.5% in the assay with RPMI-8226 leukemia; 26.9% in the assay on OVCAR-8 ovarian; 52.3% in the assay with OVCAR-5 ovarian; 19.3% with OVCAR-4 ovarian; 47.7% with SK-OV-3 ovarian. Also, the growth in the assay on IGROV1 ovarian was 23.6%; in the assay with OVCAR-3 ovarian, 38.7%; in the assay with HS 578T breast, -4.62% (active); in the assay with NCI/ADR-RES ovarian, 33.8%; in the assay on T-47D breast, 44.9%; with BT-549 breast, 25.9%. Besides, the growth in the assay with SW-620 colon was 30.3%; in the assay with MCF7 breast it was 19.8%; in the assay with HCT-116 colon, 28.9%; in the assay with HCC-2998 colon, 62.3%; in the assay on KM12 colon, 19%.
As to `COc1c(C2CC(=O)Nc3c2cnn3Cc2ccco2)cc2c(c1OC)OCO2` (centres undefined), the growth in the assay with SR leukemia is 2.13% (active); in the assay on RPMI-8226 leukemia, -1.94% (active); in the assay on OVCAR-8 ovarian, 18%; in the assay on OVCAR-5 ovarian it was 40.8%; in the assay with OVCAR-4 ovarian, 39.2%; in the assay with SK-OV-3 ovarian, -9.03% (active). Besides, the growth with IGROV1 ovarian is 52.8%; in the assay on OVCAR-3 ovarian it was -35.9% (active); with HS 578T breast, 30.4%; in the assay on NCI/ADR-RES ovarian, 4.88% (active); with T-47D breast, 55.6%; with BT-549 breast it was 8.74% (active). Further, the growth in the assay with SW-620 colon is 23%; with MCF7 breast, 12.8%; in the assay with HCT-116 colon, 12.8%; in the assay on KM12 colon it was 16.8%.
`Nc1ccc(N2CCOCC2)cc1`: the growth with SR leukemia was 110%; in the assay on RPMI-8226 leukemia, 112%; with OVCAR-8 ovarian, 105%; in the assay on OVCAR-5 ovarian, 91.7%; in the assay with OVCAR-4 ovarian, 92.8%; in the assay with SK-OV-3 ovarian, 104%. In addition, the growth in the assay with IGROV1 ovarian was 105%; with OVCAR-3 ovarian, 99.7%; in the assay with HS 578T breast, 125%; in the assay on NCI/ADR-RES ovarian it was 85.6%; in the assay with T-47D breast it was 88.1%; with BT-549 breast, 82.1%. The growth is 111% with SW-620 colon; 88.8% in the assay with MCF7 breast; 98% in the assay with HCT-116 colon; 96.9% with HCC-2998 colon; 115% with KM12 colon.
On to `Brc1cccc(-c2cc(-c3ccc4c(c3)OCCO4)[nH]n2)c1`, for which the growth in the assay with SR leukemia is 31.4% [25 µM]; in the assay on RPMI-8226 leukemia, 20.8% [25 µM]; with OVCAR-8 ovarian, 29.7% [25 µM]; in the assay with OVCAR-5 ovarian, 39.8% [25 µM]; in the assay on OVCAR-4 ovarian, 58.6% [25 µM]; in the assay with SK-OV-3 ovarian, 39.5% [25 µM]. Further, the growth in the assay with IGROV1 ovarian is 30.2% [25 µM]; in the assay on OVCAR-3 ovarian, -7.07% [25 µM] (active); in the assay on HS 578T breast, 30% [25 µM]; in the assay with NCI/ADR-RES ovarian it was 4.14% [25 µM] (active); in the assay on T-47D breast it was 29% [25 µM]; in the assay on BT-549 breast it was 41.7% [25 µM]. In addition, the growth is 28.7% [25 µM] in the assay on SW-620 colon, 10.6% [25 µM] in the assay on MCF7 breast, 21% [25 µM] with HCT-116 colon and 22.9% [25 µM] in the assay with KM12 colon.
For the molecule `CCOC(=O)c1c2c(n3ccc(NC(=O)CCN4CCOCC4)cc13)C(=O)c1ncccc1C2=O`, the growth with SR leukemia was -2.96% (active); in the assay on RPMI-8226 leukemia it was 31.8%; with OVCAR-8 ovarian it was 48%; with OVCAR-5 ovarian, 88.9%; in the assay with OVCAR-4 ovarian, 37%; in the assay on SK-OV-3 ovarian it was 36.6%. Besides, the growth was 31.3% in the assay on IGROV1 ovarian; 4.63% (active) in the assay on OVCAR-3 ovarian; 52% with HS 578T breast; 40.5% with NCI/ADR-RES ovarian; 32.6% with T-47D breast; 58.3% in the assay with BT-549 breast. The growth with SW-620 colon was 37.2%; in the assay with MCF7 breast, -31.7% (active); in the assay on HCT-116 colon, 21.8%; with HCC-2998 colon, 42.5%; in the assay with KM12 colon, 46.2%.
With `COc1ccc(/C=C/C(=O)c2c(O)c(C)c(O)c3c2OC2=CC(O)=C(C(C)=O)C(=O)[C@]23C)cc1`, the growth was -17.6% (active) in the assay on SR leukemia; -28.9% (active) in the assay on RPMI-8226 leukemia; -14.9% (active) in the assay on OVCAR-8 ovarian; 7.96% (active) in the assay on OVCAR-5 ovarian; 12.1% with OVCAR-4 ovarian; -24.9% (active) in the assay with SK-OV-3 ovarian. For the same molecule, the growth was -8.12% (active) in the assay on IGROV1 ovarian; -20.5% (active) with OVCAR-3 ovarian; -9.2% (active) with HS 578T breast; -13.5% (active) in the assay on NCI/ADR-RES ovarian; -17.1% (active) in the assay with T-47D breast; -19.9% (active) with BT-549 breast. Further, the growth in the assay on SW-620 colon was 6.73% (active); in the assay on MCF7 breast, -2.88% (active); with HCT-116 colon, -8.41% (active); in the assay with HCC-2998 colon, -30.2% (active); in the assay with KM12 colon, -4.07% (active).
